Values joined by “and” are separate entries in the source; they are usually repeats but may differ in a detail not shown here. Identical values can stand only once. Results filed as inconclusive are left out. Unmarked numbers belong to inactive results. Active and inactive are the calls of the source. The call rests on the fitted dose curve; in most records, active means well fitted activation curve with a large enough effect in the signal ratio, with a control signal flat (not every such curve was filed as active); inconclusive means small, poorly fitted or top-dose-only effect, or effect the other way, or a change in a side signal; inactive means flat fitted curve, though single readings scatter; the % refers to the signal ratio.
Potency means the concentration at half of the fitted maximal effect.

A short description of the test: qHTS Assay for Identification of Small Molecule Agonists for Hypoxia Response Element Signaling Pathway (AID 914). On activation: % of control where 0% means no effect. To be noted: ME-180 (cervical carcinoma) HRE-bla reporter, beta-lactamase ratio, CoCl2, 17 h; activation: hits give high values. From the text:
NIH Molecular Libraries Screening Centers Network [MLSCN]
NIH Chemical Genomics Center [NCGC]
Hypoxia-inducible factor-1 (HIF-1) is the major hypoxia-regulated transcription factor that controls cellular responses to low oxygen concentration. HIF-1 is composed of two subunits: hypoxia responsive HIF-1 alpha and constitutively expressed HIF-1 beta, which is also known as aryl hydrocarbon receptor nuclear translocator. During hypoxic conditions, HIF-1 alpha heterodimerizes with HIF-1 beta and translocates into the nucleus where the HIF-1 complex binds to the hypoxia-response element (HRE) and activates expression of target genes such as VEGF (vascular endothelial growth factor). HIF-1 alpha protein levels are elevated in many solid tumors, including those of the cervix and brain. Within tumors, cells that are the greatest distance from blood vessels and therefore the most hypoxic express the highest levels of HIF-1 alpha. Therapeutic blockade of the HIF-1 signaling pathway in cancer cells therefore provides an attractive strategy for development of anticancer drugs.
Using a beta-lactamase reporter-gene under control of the hypoxia response element, a cell-based assay [CellSensor(TM) HRE-bla ME-180 developed by Invitrogen Corp.] was used to measure hypoxia-induced signaling. Library compounds were measured for their ability to positively modulate the action of EC50 CoCl2 on reporter gene activity. Compounds were screened in a titration series in 1536-well format. Positive modulators were identified based on the AC50 values derived from the screening data.
NCGC Assay Protocol Summary:
2500 cells/5uL in Opti-MEM medium containing 0.5% dialyzed FBS, 0.1 mM NEAA, 1 mM sodium pyruvate and 10 mM HEPES was dispensed into 1536-well plates and cells were cultured at 37 degrees Celsius overnight. Next day 23 nL of compounds or DMSO were delivered to each well using a pin tool, and 1uL of EC50 level of CoCl2, or EC100 level of CoCl2, or assay medium was added. And then the plates were incubated at 37 degrees Celsius for 17 hours. 1 uL of CCF4-dye mixture was added to each well. After incubated at room temperature for 2.5 hours the plates were measured on an EnVision plate reader at Excitation 405nm, Emission1=460nm and Emission 2=530nm. The %Activity was determined from the ratio of 460nm/530nm.
For the compound `COc1ccc(Oc2ncc3nc(-c4ccc(F)cc4)c(=O)n(C)c3n2)cc1`, the activation was 16.5%.

`Cc1noc(C)c1-c1ccc2ncnc(NCc3ccccc3)c2c1`: the Potency was 3.16 µM (active).

For `COc1ccccc1-c1cncnc1N(C)Cc1ccco1`, the activation was -12.2%.

For the compound `COCCn1c(=O)c(-c2cn(C)c3ccccc23)nc2cnc(Oc3ccc(OC)cc3)nc21`, the Potency is 3.16 µM (active).

As to `COc1ccccc1-c1ccc2ncnc(NC3CC3)c2c1`, the activation was 27.8%.

As to `COCC(=O)N1CCC2(CCN(Cc3nccs3)CC2)CC1`, the activation was 14.8%.

In the case of `COc1ccc(-n2c(=O)c(-c3ccc(Cl)cc3)nc3cnc(N4CCOCC4)nc32)cc1`, the Potency is 0.631 µM (active).

Regarding `CN(C)c1ncc2nc(-c3cc(F)cc(F)c3)c(=O)n(CCc3ccccc3)c2n1`, the Potency was 2.51 µM (active).

Consider `CN1CCN(c2ncc3nc(-c4ccc(Cl)cc4)c(=O)n(C)c3n2)CC1`, for which the Potency is 3.16 µM (active).

On to `COC(=O)N1CCC2(CCCN(Cc3ccccc3)C2)CC1`, for which the activation was 3.12%.

Take `CN(C)c1ncc2nc(-c3ccccc3)c(=O)n(Cc3cccs3)c2n1`: the Potency was 3.16 µM (active).

With `COc1cccc(-c2ccc3ncnc(NCCN4CCOCC4)c3c2)c1`, the activation is -14.8%.

In the case of `O=C(c1cnccn1)N1CCC2(CCCN(Cc3ccccc3)C2)CC1`, the activation is 16.9%.

For `COc1ccccc1CN1CCCC2(CCN(S(=O)(=O)c3ccccc3)CC2)C1`, the activation is -6.58%.

Consider `CN(C)c1ncc2nc(-c3ccccc3)c(=O)n(C3CC3)c2n1`, for which the Potency was 3.16 µM (active).

Take `Cc1cccc(CNc2ncncc2-c2cccc(NS(C)(=O)=O)c2)c1`: the activation was 3.55%.

For the compound `COc1ccc(-n2c(=O)c(CCc3ccccc3)nc3cnc(N(C)C)nc32)cc1`, the activation was 10.3%.

With `COc1ccccc1CNc1ncncc1-c1ccccc1CN(C)C`, the activation was -9.29%.

With `COc1ccc(-c2nc3cnc(N(C)C)nc3n(CCc3ccccc3)c2=O)cc1`, the Potency was 0.794 µM (active).

For `c1cncc(CNc2cc(-c3ccoc3)ncn2)c1`, the activation was 0.531%.

Turning to `C[C@@H]1CCC[C@H](C)N1NC(=O)c1ccc(Cl)c(S(N)(=O)=O)c1`, the activation was -10.1% and -0.309%.

For `COc1ccc(-n2c(=O)c(-c3ccc(Cl)cc3)nc3cnc(N(C)C)nc32)cc1`, the Potency was 3.16 µM (active).

For `COc1ccc(NC(=O)N2CC[C@@]3(CCCN(C(=O)c4c(C)noc4C)C3)C2)cc1`, the activation is -0.633%.

Take `COc1ccc(-n2c(=O)c(-c3ccccc3)nc3cnc(N4CCOCC4)nc32)cc1`: the activation is -1.88%.

`Cc1ccccc1-c1cncnc1NCCN1CCOCC1`: the Potency was 3.16 µM (active).

`O=S(=O)(c1ccccc1)N1CCC2(CC1)CN(Cc1ccccc1)C2`: the activation is 8.23%.

For the compound `CCNc1ncc2nc(-c3cc(F)cc(F)c3)c(=O)n(-c3ccccc3)c2n1`, the Potency is 2.51 µM (active).

For the compound `Cn1c(=O)c(-c2cc(F)cc(F)c2)nc2cnc(N3CCNCC3)nc21`, the Potency was 3.16 µM (active).

As to `COCCn1c(=O)c(-c2cn(C)c3ccccc23)nc2cnc(Oc3ccccc3)nc21`, the Potency was 3.16 µM (active).

`COc1cccc(Cn2c(=O)c(-c3ccc(F)cc3)nc3cnc(N4CCOCC4)nc32)c1`: the Potency is 3.16 µM (active).

Consider `Cc1nc2cnc(N(C)C)nc2n(CCc2ccccc2)c1=O`, for which the activation is -12%.

For the compound `Cn1cccc1C(=O)N1CCC2(CCN(Cc3ccncc3)CC2)CC1`, the activation was -5.1%.

Regarding `COc1cccc(-c2nc(NCc3cnc(C)cn3)c3ccccc3n2)c1`, the activation was 6.27%.

Regarding `CS(=O)(=O)N1CCC2(CCCN(c3cccc(-c4ccccc4)c3)C2)CC1`, the activation was -18.3%.

As to `N#Cc1cccc(NC(=O)N2CCCC3(CCN(C(=O)c4ccncc4)CC3)C2)c1`, the activation was -1.72%.

Regarding `Cn1cc(-c2nc3cnc(N4CCNCC4)nc3n(-c3ccccc3)c2=O)c2ccccc21`, the Potency is 3.98 µM (active).

Consider `COc1ccc(Oc2ncc3nc(-c4cccs4)c(=O)n(C)c3n2)cc1`, for which the Potency is 3.16 µM (active).

For the compound `COc1cccc(-c2ccc3ncnc(NCCNC(C)=O)c3c2)c1`, the activation is 5.52%.

For the compound `COc1ccc(-c2nc3cnc(N4CCN(C)CC4)nc3n(CCC#N)c2=O)cc1`, the Potency is 3.16 µM (active).

For `COc1ccc(Oc2ncc3nc(-c4cccs4)c(=O)n(-c4ccccc4)c3n2)cc1`, the Potency was 2.51 µM (active).
